An excerpt weighted towards active compounds, which were near 4.8% of everything screened.
hcDAF-12 act = activators of H. contortus DAF-12 nuclear receptor; HEK293 hcDAF-12 lit1-tk-luc reporter, luminescence; 0% DMSO, 100% Δ7-dafachronic acid; activation, % at 6.8 µM; 370,000 compounds, 1.4% hits;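 active = activation above the mean of all tested compounds plus 3 SD, cut at about 5.5% in these data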
DAX1 inh-1 = inhibits human nuclear receptor DAX1. HEK293 Gal4-DAX1 luciferase reporter, luminescence. AID 504766. inhibition, % at 6.75 µM. 340,000 compounds, 0.99% hits;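 active = inhibition above the mean over all tested compounds plus 3 SD, cut at about 4.2% in these data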;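 also: inhibition shows as a rise in luminescence from relieved DAX1 repression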
Target sequence (P51843 207-470 limits assumed): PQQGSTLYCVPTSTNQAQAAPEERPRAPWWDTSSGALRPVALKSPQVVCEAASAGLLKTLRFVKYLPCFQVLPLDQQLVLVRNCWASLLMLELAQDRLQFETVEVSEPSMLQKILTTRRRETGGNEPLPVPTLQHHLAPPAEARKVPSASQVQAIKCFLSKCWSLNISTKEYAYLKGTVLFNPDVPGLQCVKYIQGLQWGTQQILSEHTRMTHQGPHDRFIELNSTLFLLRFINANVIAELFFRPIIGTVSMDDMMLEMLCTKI
SMARCA2 act = activators of SMARCA2 function | MG213 cells, MMTV-luciferase reporter, dexamethasone, overnight | activation, % at 9.1 µM | 370,000 compounds, 1% hits | AID 652017; in the data active = activation above about 7.8%
hgDAF12 agonist = activates the H. glycines DAF-12 receptor ligand-binding domain; HEK293 GAL4-hgDAF12 UAS-luciferase reporter, agonist luminescence; normalized to butyrate control; activation, % at 6.8 µM; 370,000 compounds, 1.8% hits; AID 687014;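 active = activation above a cutoff set at the mean of all screened compounds plus 3 SD, cut at about 10% in these data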
DAX1 inh-2 = blocks DAX1 repression of SF-1 activated StAR promoter. HEK293T StAR-luciferase reporter, SF-1/DAX-1 repression relief. inhibition, % at 6.8 µM. 370,000 compounds, 1.1% hits;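 active = inhibition above the mean over all tested compounds plus 3 SD, cut at about 3.6% in these data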;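 also: higher inhibition means more luminescence from relief of DAX-1 repression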
ssDAF-12 act = S. stercoralis DAF-12 activation, primary screen; HEK293 ssDAF-12/GRIP1 lit1-tk-luc reporter, luminescence; % of 3 µM dafachronic acid response; activation, % at 6.8 µM; 370,000 compounds, 1% hits;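 active = activation above the mean over all tested compounds plus 3 SD, cut at about 0.9% in these data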
Of the large screens only hits and unclear results are named; the others gave an inactive call.

CC(C)[C@H](NC(=O)[C@@H]1CCCN1)C(=O)N1CCC2CCN(S(=O)(=O)c3ccccc3)CC21 (stereo partly drawn)	none (no result: DAX1 inh-1)
COc1cccc(CN2CCN(Cc3cccc(Oc4ccccc4)c3)CC2)c1OC	none
CCOC(=O)c1c(NC(=O)c2cccc(N3C(=O)CCC3=O)c2)sc2c1CCN(CC)C2	none
CCOc1ccc(C(=O)Cc2ccccc2)cc1	hgDAF12 agonist 11.6, ssDAF-12 act 1.1
C[C@H]1CN([C@@H](C)CO)C(=O)CCCn2nncc2CO[C@H]1CN(C)C(=O)NC1CCCCC1	DAX1 inh-1 5.1
O=C(NN1C(=O)/C(=C/c2ccc(O)c(O)c2)SC1=S)c1ccccc1	ssDAF-12 act 1.2
O=C1CCC(C(=O)NCCN2C(=O)S/C(=C\c3cccnc3)C2=O)=NN1	ssDAF-12 act 1.2
CN(C)/C=N/c1ncc(C(=O)c2ccc(-c3ccccc3)cc2)s1	hgDAF12 agonist 12
Cc1cnc(NC(=O)COc2ccccc2)s1	hgDAF12 agonist 11.9
OCc1ccccc1-c1cnc2sc(NCc3ccc(F)cc3)nn12	none (no result: DAX1 inh-1)
CCOc1ccccc1N(CC(=O)Nc1ccc(S(=O)(=O)N2CCOCC2)cc1)S(=O)(=O)c1ccccc1	none (no result: hcDAF-12 act, SMARCA2 act, hgDAF12 agonist, DAX1 inh-2, ssDAF-12 act)
O=C(N/N=C/c1ccc(OC2CSC2)cc1)c1ccccc1	DAX1 inh-2 4.2
NC(=O)C(CCCCN1CCCCC1)(c1ccccc1)c1ccccc1	DAX1 inh-2 4.1
COc1ccc(/C=N/NC(=O)c2ccccc2OC)cc1COc1ccccc1[N+](=O)[O-]	ssDAF-12 act 1.4
COc1ccc(C2SCC(C(=O)O)N2C(C)=O)cc1OC (stereo not drawn)	DAX1 inh-1 8.4
CCCCn1nc2cc(C(=O)NCCc3cccs3)ccc2c1OCC	none
COc1cc(C(c2c(C(=O)O)[nH]c3ccccc23)c2c(C(=O)O)[nH]c3ccccc23)ccc1OCc1ccccc1	hcDAF-12 act 5.9
O=C1/C(=C/N(C(=O)c2ccco2)c2ccc(Br)cc2)Sc2ccccc21	DAX1 inh-1 4.7 (no result: hcDAF-12 act, SMARCA2 act, hgDAF12 agonist, DAX1 inh-2, ssDAF-12 act)
COC(=O)C1=CN(c2ccc(OC)cc2)C(N)=C(C#N)C1c1cccc2ccccc12 (stereo not drawn)	none (no result: DAX1 inh-1)
COc1ccc(/C=N/NC(=O)c2ccoc2C)cc1OC	none
COc1ccc(NC(=O)CSc2ncnc3sc(C)cc23)cc1	none
CCN1CCN(c2ncnc3c2cnn3-c2ccccc2)CC1	none
Cc1ccc(F)cc1C(=O)N1CCCC(c2cc(C(=O)NCc3ccccc3)no2)C1 (stereo not drawn)	DAX1 inh-2 4.0 (no result: DAX1 inh-1)
C=CCN1C(=O)[C@H](CC(=O)NCc2ccc(OC)c(OC)c2)[C@@]2(C(=O)OCC)CCCC=C12	none (no result: DAX1 inh-1)
Cc1cc(C)c2sc(NC(=O)CN3C(=O)CCC3=O)nc2c1	DAX1 inh-1 5.1
CC1(C)C2CCC1(C)C(OC(=O)CNc1ccccc1)C2 (stereo not drawn)	none
COc1ccc(N2CCN(c3cnc4ccccc4n3)CC2)cc1	hgDAF12 agonist 11
CC1(C(=O)Nc2cccc3ncccc23)CCN1C(=O)Cc1ccc(-c2ccccc2)cc1 (stereo not drawn)	none (no result: DAX1 inh-1)
O=[N+]([O-])c1cccc(S(=O)(=O)Nc2cccc(-c3ccc(N4CCOCC4)nn3)c2)c1	DAX1 inh-2 4.4
CC(NC(=O)COC(=O)COc1ccc(C(=O)c2ccccc2)cc1)c1ccccc1 (stereo not drawn)	none
Oc1csc(Cc2nc(-c3ccc4ccccc4c3)cs2)n1	hcDAF-12 act 6.3, ssDAF-12 act 1.1
COc1cc(C)c(Cl)cc1S(=O)(=O)N1CCSC1	none
COc1ccccc1NC(=O)N(C)C[C@@H]1OCc2cn(nn2)CCCC(=O)N([C@@H](C)CO)C[C@H]1C	ssDAF-12 act 0.9
COc1ccccc1N1CCN(c2ncnc3nc[nH]c23)CC1	SMARCA2 act 7.9
Clc1ccc(COn2c(-c3ccc(Cl)cc3)nc3ccccc32)cc1	none
Cc1cc(C(=O)NC2CCCc3c2cnn3-c2ccc(C(C)(C)C)cc2)nn1C (stereo not drawn)	none
Cc1ccccc1NC(=O)Cc1c[nH]c2ccccc12	ssDAF-12 act 1.0
Cc1cccc(NC(=O)CSc2cccc3cccnc23)c1C	none
Cc1cc(C(=O)NNc2ccc(F)cc2F)no1	DAX1 inh-1 7.6
COc1ccc(N2CCCN(CC(=O)Nc3ccc(Cl)c(Cl)c3)CC2)cc1	none (no result: DAX1 inh-1)
Cc1cn([C@H]2C[C@H](O)[C@@H](CNC(=O)[C@H](N)C3CC3)O2)c(=O)[nH]c1=O	none
CC(SCc1ccccc1)C(=O)Nc1ccccc1-c1ccccc1 (stereo not drawn)	hcDAF-12 act 6.1
COc1cc(-c2cc(NC=O)c3ncc(-c4ccc(C(C)=O)cc4)n3c2)cc(OC)c1OC	none (no result: DAX1 inh-1)
COc1ccc(CCN2C(=O)CC(N3CCN(C/C=C/c4ccccc4)CC3)C2=O)cc1OC (stereo not drawn)	none
O=C(COc1ccccc1[N+](=O)[O-])NCC1(N2CCCCC2)CCCCC1	none
CSc1ccccc1C(=O)Nc1ccc(C)c(C)c1	none
O=C1c2cccnc2C(=O)N1Cc1ccc(F)cc1S(=O)(=O)NCc1ccco1	none
O=C(CCNc1ccc(Cc2ccncc2)cc1)c1ccc([N+](=O)[O-])cc1	ssDAF-12 act 11
Nc1nc(SCC(=O)N2CCCC2)[nH]c(=O)c1NC(=O)c1ccco1	ssDAF-12 act 2.3
CNS(=O)(=O)c1cc(C(=O)OCC(=O)NC2CCCc3ccccc32)ccc1Cl (stereo not drawn)	none
O=C(c1ccc2c(c1)OCCO2)N1CCCCC1	none
CCOC(=O)c1ccc2ncc(-c3ccccc3)nc2c1	DAX1 inh-2 4.3
CCc1c(C(=O)Nc2ccc(C)c(C)c2)[nH]c(C)c1C(C)=O	none
O=C(N/N=C/c1ccc(O)cc1)c1csc2c1CCCC2	hgDAF12 agonist 11
CC(C)NC1CCC(Nc2ccnc3cc(Cl)ccc23)CC1 (stereo not drawn)	none

Screens (PubChem)
